Compounds without any hit were thinned out: in the full panel of roughly 83,000, 20% have a hit.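 In brief: 96-well plates, 48 h treatment, single concentration, percent growth endpoint.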 Active and inactive are the calls of the source. The calls were made as follows: active = growth percent below 10; inactive = the rest.

The test system of this experiment is EKVX NSCLC. The experiment can be described thus: NCI-60 one-dose screen, 48 h (100 = growth as untreated, 0 = no growth, -100 = all killed). The conditions noted are these: 10 µM unless noted.
With `Cn1nc(C(F)(F)F)cc1-c1cc(Cl)c(OCc2ccc(Cl)cc2)c(-c2ccc(Cl)c(C(F)(F)F)c2)c1O`, the growth is 4.62% (active). The value for `CC(=O)O[C@H]1[C@H](CC#CC#CC[C@@H]2C[C@]3(C)[C@H]4CC=C5[C@H]6[C@@H](C)[C@H](C)CC[C@]6(C(=O)NCCN(CCN)CCN)CC[C@@]5(C)[C@]4(C)CC[C@H]3C(C)(C)[C@H]2OC(C)=O)C[C@]2(C)[C@H]3CC=C4[C@H]5[C@@H](C)[C@H](C)CC[C@]5(C(=O)NCCN(CCN)CCN)CC[C@@]4(C)[C@]3(C)CC[C@H]2C1(C)C` was -6.42% (active); that for `CC(=O)c1ccc(Nc2nc(Cl)nc(Oc3c(Cl)cccc3Cl)n2)cc1` was 77.2% (inactive); that for `Oc1[nH]c2ccccc2c1/C=c1/ccc2c(c1)N=C(c1ccc(C(F)(F)F)cc1)N=2` was 51.1% (inactive). In the case of `Brc1cccc(-n2ncc3c(Nc4ccc(-c5nnc(-c6ccccc6)o5)cc4)ncnc32)c1` it was 102% (inactive); in that of `CCNC(=S)N(Cc1ccccc1)Cc1ccccc1`, 93.1% (inactive); in that of `COc1cccc(CC(C)=C(c2ccc(OCCCN(C)C)cc2)c2ccc(OCCCN(C)C)cc2)c1`, -83.9% (active). On to `N[C@@H](CO)C(=O)O`, for which the growth was 84.3% (inactive). Consider `O=C(c1ccc(C(F)(F)F)c(Cl)c1)N(Cc1ccc(Cl)cc1)c1ccc(-c2cc(C(F)(F)F)[nH]n2)c(O)c1`, for which the growth is 0.0577% (active). For the compound `c1ccc(C(Nc2ccccn2)(c2ccccc2)c2ccccc2)cc1`, the growth is 38.1% (inactive). The value for `CC[C@H](Nc1nc(N)nc(N)c1Cl)c1nc2cccc(NCc3ccc(C(=O)NO)cc3)c2c(=O)n1-c1ccccc1` was 42% (inactive); that for `N#Cc1nc(-c2ccc(Cl)cc2)cc(-c2ccc(Nc3nc(N4CCCCC4)nc(N4CCCCC4)n3)cc2)c1N` was 91.8% (inactive). The value for `C#CC[C@@H]1C[C@]2(C)[C@H]3CC=C4[C@H]5[C@@H](C)[C@H](C)CC[C@]5(C(=O)NCCCCN)CC[C@@]4(C)[C@]3(C)CC[C@H]2C(C)(C)[C@H]1OC(C)=O` was 96% (inactive); that for `Cn1nc(C(F)(F)F)cc1-c1c[nH]c(OCc2ccc(Cl)cc2)c(-c2ccc(Cl)c(C(F)(F)F)c2)c1=O` was 5.56% (active).

`COc1ccc(NC(=O)c2ccc(C(F)(F)F)nc2Nc2ccc(Cl)cc2C)cc1Cl`: the growth was 11.3% (inactive). In the case of `O=C(Cn1nncc1CN1C(=O)CSC1=O)Nc1ccc(F)cc1` it was 92.6% (inactive); in that of `COc1ccc(NC(=O)/C=C/c2ccc(Cl)c(Cl)c2)cn1`, 83.7% (inactive). In the case of `CCCCNCC(O)c1cc(-c2ccc(C(F)(F)F)cc2)nc(-c2ccc(C(F)(F)F)cc2)c1` (stereo not drawn) it was -61.8% (active); in that of `CCCc1cc2c(cc1CN(Cc1cc3c(cc1CCC)OCO3)C(=N)OCC)OCO2`, 75% (inactive); in that of `CCCNC(=S)N/N=C(\C)c1ccccn1`, 12.1% (inactive). The value for `C#CC[C@@H]1C[C@]2(C)[C@H]3CC[C@@H]4[C@H]5C(C(=C)C)CC[C@]5(C(=O)NCCCN5CCN(CCCN)CC5)CC[C@@]4(C)[C@]3(C)CC[C@H]2C(C)(C)[C@H]1OC(C)=O` (stereo partly drawn) was 51.9% (inactive). Take `COc1cc2nccc(Oc3ccc(NC(=O)C4(C(=O)Nc5c(F)cc(F)cc5F)CC4)cc3)c2cc1Oc1ccc(N)cn1`: the growth was 45.2% (inactive). Take `COc1ccc2[nH]c(C(=O)OCc3ccc4cccc(O)c4n3)cc2c1`: the growth is -78% (active). As for `CCOCC(O)(c1ccc(Cl)cc1)c1ccc(Cl)cc1`, the growth was 94.1% (inactive). `Cc1cc(C)cc(NC(=O)Cn2nncc2CN2C(=O)CSC2=O)c1`: the growth is 90.3% (inactive). Consider `Cc1ccc(NC(=O)Cn2nncc2CN2C(=O)CSC2=O)cc1C`, for which the growth was 91.3% (inactive).

On to `COC(=O)/C=C/c1cc(OC(C)=O)c2c(c1)[C@@H](C(=O)OC)[C@H](c1ccc(OC(C)=O)c(OC(C)=O)c1)O2`, for which the growth is 34.2% (inactive). Regarding `N=c1n(Cc2ccccc2)c(N)cc(=O)n1Cc1ccccc1`, the growth was 0.834% (active). Consider `CC(C)[C@H](CN)NC[C@H](C)NS(=O)(=O)c1ccc(C(C)(C)C)cc1`, for which the growth is 90% (inactive).

`COc1ccc(/C(=C\c2ccc3c(c2)OCO3)C(=O)Nc2nc3ccccc3s2)cc1`: the growth was 102% (inactive). The value for `Cc1ccc(-c2cnc3sc4ccc(Cl)cc4n23)cc1` was 67.1% (inactive); that for `COc1cc(C2Nc3ccccc3S2)cc(CN2CCOCC2)c1O` (stereo not drawn) was 102% (inactive). In the case of `CC1=C(O)C(=O)C(c2c(C)cc(C)c(Br)c2C)=C(O)C1=O` it was 81.8% (inactive).

For the origin of these results see PubChem BioAssay (NCI).
